Reference: PubChem BioAssay (EPA / NIEHS)
Activity calls are given as the source filed them. How the source made its calls: active means hit-call score of the fitted dose curve at least 0.9, where 1 is the maximum; inactive means score below 0.9.

What was measured:
Conditions in all cases: mRNA level, 48 h; actives raise or lower the signal
[1] = read-out: Ezrin (EZR), EZR (gene 7430); test: LTEA_HepaRG_EZR: Life Technologies and Expression Analysis (LTEA) Assay for Ezrin (EZR) using HepaRG (AID 2283491)
Method in brief: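 Gain or loss of EZR mRNA is scored relative to 0.5% DMSO in human HepaRG cultures treated 48 h with test chemicals in duplicate, eight half-log concentrations from 100 uM.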

[2] = read-out: Cytochrome P450 3A7 (Homo sapiens) (UniProt P24462); test: LTEA_HepaRG_CYP3A7: Life Technologies and Expression Analysis (LTEA) Assay for CYP3A7 using HepaRG (AID 2283492)
Method in brief: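 CYP3A7 transcript measured by qRT-PCR (ACTB, GAPDH, POLR2A normalization) after 48 h chemical exposure of HepaRG cells in duplicate. Eight half-log concentrations, maximum 100 uM, 0.5% DMSO vehicle; bidirectional curve fitting against DMSO baseline.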

CYP3A5 (gene 1577) = test: LTEA_HepaRG_CYP3A5: Life Technologies and Expression Analysis (LTEA) Assay for CYP3A5 using HepaRG (AID 2283493)
Method in brief: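 HepaRG cells, plated 48 h then in serum-free induction medium, dosed in duplicate for 48 h with eight half-log concentrations up to 100 uM in 0.5% DMSO. Gene mRNA by Fluidigm TaqMan qRT-PCR, normalized to ACTB, GAPDH, POLR2A.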

[3] = read-out: Cytochrome P450 4A22 (Homo sapiens) (UniProt Q5TCH4); test: LTEA_HepaRG_CYP4A22: Life Technologies and Expression Analysis (LTEA) Assay for Cytochrome P450 4A22 (CYP4A22) using HepaRG (AID 2283495)
Method in brief: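 Gene expression measured by qRT-PCR against three housekeeping genes (ACTB, GAPDH, POLR2A), with gain or loss fitted relative to 0.5% DMSO vehicle. HepaRG cultures received 48 h chemical treatment, top concentration 100 uM, half-log steps, duplicate wells.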

[4] = read-out: Cytochrome P450 7A1 (Homo sapiens) (UniProt P22680); test: LTEA_HepaRG_CYP7A1: Life Technologies and Expression Analysis (LTEA) Assay for Cytochrome P450 7A1 (CYP7A1) using HepaRG (AID 2283496)
Method in brief: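 HepaRG cells plated 48 h, then switched to serum-free induction medium and exposed in duplicate for 48 h to 8-point half-log series from 100 uM in 0.5% DMSO. CYP7A1 mRNA by qRT-PCR (TaqMan), normalized to ACTB/GAPDH/POLR2A; bidirectional fit versus DMSO.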

[5] = read-out: Glutamate-cysteine ligase catalytic (GCLC), GCLC (gene 2729); test: LTEA_HepaRG_GCLC: Life Technologies and Expression Analysis (LTEA) Assay for Glutamate-cysteine ligase catalytic (GCLC) using HepaRG (AID 2283498)
Method in brief: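 Differentiated human HepaRG cells, plated 48 h then switched to serum-free induction medium, were exposed in duplicate for 48 h to 8 half-log concentrations topping at 100 uM in 0.5% DMSO. GCLC mRNA was quantified by qRT-PCR against ACTB, GAPDH and POLR2A.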

[6] = read-out: growth arrest and DNA damage 45 (GADD45G), GADD45G (gene 10912); test: LTEA_HepaRG_GADD45G: Life Technologies and Expression Analysis (LTEA) Assay for growth arrest and DNA damage 45 (GADD45G) using HepaRG (AID 2283499)
Method in brief: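 GADD45G transcript level by qRT-PCR (housekeeping-normalized: ACTB, GAPDH, POLR2A) after 48 h chemical treatment of a single HepaRG lot in serum-free induction medium; eight-point half-log series up to 100 uM in 0.5% DMSO, duplicates, up- or down-regulation scored.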

[7] = read-out: Glutamate-cysteine ligase regulatory (GCLM), GCLM (gene 2730); test: LTEA_HepaRG_GCLM: Life Technologies and Expression Analysis (LTEA) Assay for Glutamate-cysteine ligase regulatory (GCLM) using HepaRG (AID 2283500)
Method in brief: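 Differentiated HepaRG cells exposed 48 h in serum-free induction medium to eight half-log concentrations up to 100 uM (0.5% DMSO). GCLM mRNA by TaqMan qRT-PCR, normalized to ACTB, GAPDH and POLR2A; bidirectional fit versus DMSO.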

[8] = read-out: Glutathione S-transferase M3 (GSTM3), GSTM3 (gene 2947); test: LTEA_HepaRG_GSTM3: Life Technologies and Expression Analysis (LTEA) Assay for Glutathione S-transferase M3 (GSTM3) using HepaRG (AID 2283501)
Method in brief: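 GSTM3 transcript levels came from Fluidigm TaqMan qRT-PCR normalized to three housekeeping genes, fitted in both directions against DMSO. HepaRG cultures received chemicals for 48 h in serum-free induction medium (0.5% DMSO), 8 half-log concentrations up to 100 uM, duplicate.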

[9] = read-out: Heat shock 70 kDa protein 1 (HSPA1A), gene 3303; test: LTEA_HepaRG_HSPA1A: Life Technologies and Expression Analysis (LTEA) Assay for Heat shock 70 kDa protein 1 (HSPA1A) using HepaRG (AID 2283502)
Method in brief: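 Human HepaRG cells in serum-free induction medium were exposed in duplicate for 48 h to 8 half-log concentrations, highest 100 uM, in 0.5% DMSO. HSPA1A mRNA read by TaqMan qRT-PCR, normalized to ACTB, GAPDH, POLR2A, fitted bidirectionally against DMSO.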

[10] = read-out: Hypoxia-inducible factor 1-alpha (Homo sapiens) (UniProt Q16665); test: LTEA_HepaRG_HIF1A: Life Technologies and Expression Analysis (LTEA) Assay for Hypoxia-inducible factor 1 (HIF1A) Trancription factor using HepaRG (AID 2283503)
Method in brief: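 Differentiated HepaRG cells in serum-free induction medium exposed 48 h, in duplicate, to 8-point half-log series from 100 uM in 0.5% DMSO. HIF1A mRNA measured by TaqMan qRT-PCR, normalized to ACTB/GAPDH/POLR2A, fitted bidirectionally versus DMSO.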

[11] = read-out: 3-Hydroxy-3-Methylglutaryl-CoA Synthase 2 (HMGCS2), HMGCS2 (gene 3158); test: LTEA_HepaRG_HMGCS2: Life Technologies and Expression Analysis (LTEA) Assay for 3-Hydroxy-3-Methylglutaryl-CoA Synthase 2 (HMGCS2) using HepaRG (AID 2283504)
Method in brief: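 Readout is HMGCS2 transcript by qRT-PCR, housekeeping-normalised (ACTB/GAPDH/POLR2A) and fitted bidirectionally against 0.5% DMSO. Differentiated HepaRG cells received chemicals 48 h, duplicate wells, eight half-log concentrations topping at 100 uM.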

HGF (gene 3082) = test: LTEA_HepaRG_HGF: Life Technologies and Expression Analysis (LTEA) Assay for Hepatocyte Growth Facto (HGF) using HepaRG (AID 2283505)
Method in brief: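 HGF transcript was quantified by TaqMan qRT-PCR against three housekeeping genes after 48 h treatment of HepaRG cells. Exposure ran in duplicate over eight half-log steps topping at 100 uM in 0.5% DMSO vehicle.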

[12] = read-out: Insulin Like Growth Factor 1 (IGF1), IGF1 (gene 3479); test: LTEA_HepaRG_IGF1: Life Technologies and Expression Analysis (LTEA) Assay for Insulin Like Growth Factor 1 (IGF1) using HepaRG (AID 2283506)
Method in brief: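 Differentiated HepaRG cells in serum-free induction medium, exposed 48 h in duplicate to 8 half-log concentrations up to 100 uM in 0.5% DMSO. IGF1 mRNA by Fluidigm qRT-PCR, normalised to ACTB, GAPDH and POLR2A.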

[13] = read-out: Intercellular Adhesion Molecule 1 (ICAM1), ICAM1 (gene 3383); test: LTEA_HepaRG_ICAM1: Life Technologies and Expression Analysis (LTEA) Assay for Intercellular Adhesion Molecule 1 (ICAM1) using HepaRG (AID 2283507)
Method in brief: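 ICAM1 transcript levels measured by qRT-PCR, normalized to three housekeeping genes (ACTB, GAPDH, POLR2A), after 48 h chemical exposure of HepaRG cells. Duplicate eight-point half-log series from 100 uM in 0.5% DMSO; gain or loss fitted against vehicle.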

[14] = read-out: Insulin-like growth factor-binding protein 1 (IGFBP1), IGFBP1 (gene 3484); test: LTEA_HepaRG_IGFBP1: Life Technologies and Expression Analysis (LTEA) Assay for Insulin-like growth factor-binding protein 1 (IGFBP1) using HepaRG (AID 2283508)
Method in brief: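 Read-out is qRT-PCR transcript level normalized to three housekeeping genes, fitted in both directions against 0.5% DMSO. Differentiated HepaRG cells received eight half-log concentrations (top 100 uM) in duplicate for 48 h in serum-free induction medium.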

[15] = read-out: Interleukin 6 (IL6), IL6 (gene 3569); test: LTEA_HepaRG_IL6: Life Technologies and Expression Analysis (LTEA) Assay for Interleukin 6 (IL6) using HepaRG (AID 2283509)
Method in brief: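 Differentiated human HepaRG cells, plated 48 h then switched to serum-free induction medium, were exposed in duplicate for 48 h to eight half-log concentrations up to 100 uM in 0.5% DMSO. IL6 mRNA measured by qRT-PCR, normalized to ACTB/GAPDH/POLR2A.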

[16] = read-out: Interleukin 6 Receptor (IL6R), IL6R (gene 3570); test: LTEA_HepaRG_IL6R: Life Technologies and Expression Analysis (LTEA) Assay for Interleukin 6 Receptor (IL6R) using HepaRG (AID 2283510)
Method in brief: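 Differentiated HepaRG cells, plated 48 h, then exposed in duplicate for 48 h in serum-free induction medium to 8 half-log concentrations (top 100 uM, 0.5% DMSO). IL6R mRNA measured by TaqMan qRT-PCR, normalized to ACTB/GAPDH/POLR2A; bidirectional fit vs DMSO.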

[17] = read-out: Fatty Acid-Binding Protein 1 (FABP1), FABP1 (gene 2168); test: LTEA_HepaRG_FABP1: Life Technologies and Expression Analysis (LTEA) Assay for Fatty Acid-Binding Protein 1 (FABP1) using HepaRG (AID 2283494)
Method in brief: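 Differentiated human HepaRG cells were exposed in duplicate for 48 h in serum-free induction medium to 8-point half-log concentration series topping at 100 uM in 0.5% DMSO. FABP1 mRNA measured by TaqMan qRT-PCR, normalized to ACTB/GAPDH/POLR2A; bidirectional fit versus DMSO.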

[18] = read-out: Glutathione S-Transferase (GSTA2), GSTA2 (gene 2939); test: LTEA_HepaRG_GSTA2: Life Technologies and Expression Analysis (LTEA) Assay for Glutathione S-Transferase (GSTA2) using HepaRG (AID 2283497)
Method in brief: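 Human HepaRG cells, plated 48 h, then exposed in serum-free induction medium for 48 h to eight half-log concentrations up to 100 uM in 0.5% DMSO, duplicate. GSTA2 mRNA by qRT-PCR, normalized to ACTB/GAPDH/POLR2A; bidirectional fit versus DMSO.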

Measured: AC50

Cytochrome P450 3A7 (Homo sapiens), sequence (P24462 whole entry, looked up): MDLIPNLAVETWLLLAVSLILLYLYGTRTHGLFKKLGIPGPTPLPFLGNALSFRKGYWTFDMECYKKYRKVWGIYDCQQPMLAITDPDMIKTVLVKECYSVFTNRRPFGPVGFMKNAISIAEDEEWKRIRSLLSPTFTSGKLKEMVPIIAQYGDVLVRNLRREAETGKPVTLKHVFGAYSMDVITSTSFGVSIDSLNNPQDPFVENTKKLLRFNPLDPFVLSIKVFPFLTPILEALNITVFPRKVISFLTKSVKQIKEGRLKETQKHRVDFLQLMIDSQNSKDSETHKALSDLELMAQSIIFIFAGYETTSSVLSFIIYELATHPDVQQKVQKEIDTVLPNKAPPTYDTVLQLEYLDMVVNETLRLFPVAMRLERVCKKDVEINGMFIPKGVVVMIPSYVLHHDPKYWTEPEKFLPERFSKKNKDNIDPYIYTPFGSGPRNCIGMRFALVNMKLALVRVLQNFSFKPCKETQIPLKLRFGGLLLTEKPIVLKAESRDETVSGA
Hypoxia-inducible factor 1-alpha (Homo sapiens), sequence (Q16665 whole entry, looked up): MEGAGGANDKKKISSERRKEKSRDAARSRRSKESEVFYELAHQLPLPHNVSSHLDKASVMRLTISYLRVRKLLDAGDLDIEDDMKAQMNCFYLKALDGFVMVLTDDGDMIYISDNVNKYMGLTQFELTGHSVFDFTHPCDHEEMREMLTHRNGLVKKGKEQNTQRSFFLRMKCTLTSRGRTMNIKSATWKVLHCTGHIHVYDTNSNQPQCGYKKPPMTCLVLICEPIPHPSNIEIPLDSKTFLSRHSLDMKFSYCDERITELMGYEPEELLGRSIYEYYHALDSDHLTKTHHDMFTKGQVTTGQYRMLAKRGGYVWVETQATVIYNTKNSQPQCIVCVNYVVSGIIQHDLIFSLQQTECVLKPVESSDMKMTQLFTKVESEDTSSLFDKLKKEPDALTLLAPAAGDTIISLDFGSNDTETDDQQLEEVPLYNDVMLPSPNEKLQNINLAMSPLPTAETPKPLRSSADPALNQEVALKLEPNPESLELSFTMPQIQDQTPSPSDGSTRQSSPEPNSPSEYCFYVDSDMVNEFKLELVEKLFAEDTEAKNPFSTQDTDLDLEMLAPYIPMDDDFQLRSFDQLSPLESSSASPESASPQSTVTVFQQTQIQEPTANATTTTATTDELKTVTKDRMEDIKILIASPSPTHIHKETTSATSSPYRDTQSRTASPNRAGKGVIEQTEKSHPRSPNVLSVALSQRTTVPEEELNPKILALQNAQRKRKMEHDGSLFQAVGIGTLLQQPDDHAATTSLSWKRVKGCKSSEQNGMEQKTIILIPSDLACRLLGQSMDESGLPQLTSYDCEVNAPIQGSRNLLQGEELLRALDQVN

O=C(OC[C@H]1O[C@@H](OC(=O)c2cc(O)c(O)c(OC(=O)c3cc(O)c(O)c(O)c3)c2)[C@H](OC(=O)c2cc(O)c(O)c(OC(=O)c3cc(O)c(O)c(O)c3)c2)[C@@H](OC(=O)c2cc(O)c(O)c(OC(=O)c3cc(O)c(O)c(O)c3)c2)[C@@H]1OC(=O)c1cc(O)c(O)c(OC(=O)c2cc(O)c(O)c(O)c2)c1)c1cc(O)c(O)c(OC(=O)c2cc(O)c(O)c(O)c2)c1
active: [2] 8.99 µM | CYP3A5 (gene 1577) 4.94 µM | [3] 12.4 µM | [4] 9.29 µM | [6] 25.6 µM | [7] 15.2 µM | [11] 9.74 µM | HGF (gene 3082) 15.2 µM | [13] 6.76 µM | [14] 9.51 µM | [15] 10.5 µM | [16] 15.2 µM
inactive: [1] | [5] | [8] | [9] | [10] | [12]

Cc1ccc(O)cc1
not listed: [2] | CYP3A5 (gene 1577) | [3] | [4] | [5] | [9] | [10]
inactive: all other assays above

O=C(O)c1cc(N=Nc2ccc(S(=O)(=O)Nc3ccccn3)cc2)ccc1O
not listed: [5] | [7] | [8] | [10] | [14] | [15] | [17]
inactive: all other assays above

Cc1ccc(N)cc1O
active: [4] 24.4 µM
not listed: [5] | [9] | [17]
inactive: all other assays above
